From the supplement of paper PMC10849652
Of roughly 8,800 targets only a part is listed; those with a hit were picked by preference. About 0.5% of all pairs of compound and target were hits.

Assays:
Experiment in all cases: log2 fold change, soluble protein after heating vs DMSO (PISA); higher = thermal stabilisation; K562 lysate, 10 uM; active = over 0.2 and 3.5 SD of the protein, either way, in both replicates (recomputed)
nilotinib = compound: Cc1cn(-c2cc(NC(=O)c3ccc(C)c(Nc4nccc(-c5cccnc5)n4)c3)cc(C(F)(F)F)c2)cn1 [nilotinib]
Outline: (§1)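 Values give the log-two fold change in thermal stability against solvent controls, from duplicates. Crude K562 extract at 1 mg/mL protein, made by dounce homogenisation in PBS pH 7.4 with 1 mM MgCl2, was treated with 10 μM compound for 30 min. After 3 min heating across 48°C-58°C, aliquots were pooled, adjusted to 0.5% NP-40 at 4°C and centrifuged at 21,000xg for 90 min. The supernatant was measured by TMTpro 16plex LC-MS/MS with channel sums equalised.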

[1] = compound: Cc1nc(Nc2n[nH]c3c2CN(C(=O)N[C@H](CN(C)C)c2ccccc2)C3(C)C)c2sccc2n1
Outline: as §1

dasatinib = compound: Cc1nc(Nc2ncc(C(=O)Nc3c(C)cccc3Cl)s2)cc(N2CCN(CCO)CC2)n1 [dasatinib]
Outline: as §1

[2] = compound: Cc1ncc(-c2ccnc(Nc3ccc(S(C)(=O)=O)cc3)n2)n1C(C)C
Outline: as §1

[3] = compound: Cn1cc(-c2ccc3c(c2)CCN3C(=O)Cc2cccc(C(F)(F)F)c2)c2c(N)ncnc21
Outline: as §1

quisinostat = compound: Cn1cc(CNCC2CCN(c3ncc(C(=O)NO)cn3)CC2)c2ccccc21 [quisinostat]
Outline: as §1

tipifarnib = compound: Cn1cncc1[C@@](N)(c1ccc(Cl)cc1)c1ccc2c(c1)c(-c1cccc(Cl)c1)cc(=O)n2C [tipifarnib]
Outline: as §1

[4] = compound: NC(=O)Nc1cc(-c2cccc(F)c2)sc1C(=O)N[C@H]1CCCNC1
Outline: as §1

[5] = compound: NC(=O)c1cnc(N[C@@H]2CCCC[C@@H]2N)nc1Nc1cccc(-n2nccn2)c1
Outline: as §1

[6] = compound: NC1(c2ccc(-c3nc4ccn5c(=O)[nH]nc5c4cc3-c3ccccc3)cc2)CCC1
Outline: as §1

[7] = compound: NCC(=O)Nc1ccc(-n2nc(C(F)(F)F)cc2-c2ccc3c(ccc4ccccc43)c2)cc1
Outline: as §1

vorinostat = compound: O=C(CCCCCCC(=O)Nc1ccccc1)NO [vorinostat]
Outline: as §1

silmitasertib = compound: O=C(O)c1ccc2c(c1)nc(Nc1cccc(Cl)c1)c1ccncc12 [silmitasertib]
Outline: as §1

[8] = compound: O=C1NC(=O)C(c2cnc3ccccn23)=C1c1cn2c3c(cc(F)cc13)CN(C(=O)N1CCCCC1)CC2
Outline: as §1

entospletinib = compound: c1cn2cc(-c3ccc4cn[nH]c4c3)nc(Nc3ccc(N4CCOCC4)cc3)c2n1 [entospletinib]
Outline: as §1

Measured: log2 fold change

ARHGEF2 (UniProt Q92974)
inactive: nilotinib 0.014 | [1] -0.01 | dasatinib -0.01 | [2] -0.025 | [3] 0.013 | quisinostat -0.048 | tipifarnib -0.04 | [4] 0.006 | [5] -0.008 | [6] 0.013 | [7] 0.042 | silmitasertib -0.029 | [8] 0.007 | entospletinib 0
active: vorinostat -0.248

ADAR isoform 4 (UniProt P55265)
active: vorinostat -0.35
inactive: nilotinib 0.006 | [1] 0.012 | dasatinib -0.026 | [2] -0.027 | [3] 0.009 | quisinostat -0.114 | tipifarnib -0.009 | [4] 0.015 | [5] -0.009 | [6] 0.029 | [7] -0.029 | silmitasertib 0.019 | [8] -0.031 | entospletinib 0.022

AKAP8 (UniProt O43823)
inactive: [1] 0.039 | dasatinib 0.01 | [2] -0.001 | [3] 0.006 | quisinostat -0.075 | tipifarnib 0.025 | [4] 0.084 | [5] 0.022 | [6] 0.059 | [7] 0.047 | vorinostat -0.095 | silmitasertib 0.019 | [8] 0.023 | entospletinib -0.046
active: nilotinib -0.3

ANXA13 isoform 2 (UniProt P27216)
Chain of UniProt P27216 (P27216 whole entry, looked up): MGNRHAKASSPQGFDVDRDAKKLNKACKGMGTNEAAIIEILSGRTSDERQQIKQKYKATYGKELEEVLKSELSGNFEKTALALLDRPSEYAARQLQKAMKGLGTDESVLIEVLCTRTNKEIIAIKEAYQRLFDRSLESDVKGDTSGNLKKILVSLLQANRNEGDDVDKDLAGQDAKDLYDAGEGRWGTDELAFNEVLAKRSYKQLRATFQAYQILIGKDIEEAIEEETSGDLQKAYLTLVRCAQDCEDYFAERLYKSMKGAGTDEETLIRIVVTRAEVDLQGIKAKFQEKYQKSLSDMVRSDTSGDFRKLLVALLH
inactive: nilotinib -0.001 | [1] 0.005 | dasatinib 0.007 | [2] -0.079 | [3] 0.104 | quisinostat -0.022 | tipifarnib 0.123 | [4] 0.023 | [5] 0.032 | [6] 0.078 | [7] -0.084 | vorinostat 0.004 | silmitasertib 0.024 | [8] 0.02

ANKRD10 (UniProt Q9NXR5)
inactive: nilotinib -0.042 | [1] -0.021 | dasatinib -0.05 | [2] 0.021 | [3] 0.012 | quisinostat 0.001 | tipifarnib -0.028 | [4] 0.036 | [5] 0.168 | [6] -0.029 | [7] 0 | silmitasertib 0.037 | [8] -0.066
active: vorinostat -0.589

ACACA isoform 4 (UniProt Q13085)
active: vorinostat -0.449
inactive: nilotinib -0.032 | [1] 0.004 | dasatinib -0.037 | [2] 0.028 | [3] 0.043 | quisinostat -0.024 | tipifarnib 0.081 | [4] 0.03 | [5] 0.01 | [6] -0.019 | [7] -0.003 | silmitasertib 0.016 | [8] -0.003 | entospletinib 0.027

ADAMTS5 (UniProt Q9UNA0)
inactive: nilotinib 0.003 | [1] -0.062 | dasatinib -0.01 | [2] -0.011 | [3] 0.014 | quisinostat -0.222 | tipifarnib -0.041 | [4] 0.016 | [5] 0.031 | [6] -0.083 | [7] 0.137 | vorinostat 0.028 | silmitasertib -0.065 | [8] 0.062 | entospletinib -0.125

AIMP2 (UniProt Q13155)
active: vorinostat -0.347
inactive: nilotinib 0.015 | [1] -0.015 | dasatinib -0.048 | [2] -0.002 | [3] -0.007 | quisinostat -0.009 | tipifarnib -0.003 | [4] 0.045 | [5] -0.012 | [6] -0.007 | [7] -0.046 | silmitasertib 0.048 | [8] 0.017 | entospletinib -0.017

ACTG1 (UniProt I3L4N8)
inactive: nilotinib -0.068 | [1] 0.104 | dasatinib 0.055 | [2] -0.045 | [3] -0.171 | quisinostat 0.032 | tipifarnib 0.11 | [4] -0.053 | [5] -0.033 | [6] -0.114 | [7] -0.131 | vorinostat 0.358 | silmitasertib -0.043 | [8] 0.082 | entospletinib 0.098

ARL8A (UniProt Q96BM9)
inactive: nilotinib 0.003 | [1] 0.049 | dasatinib 0.037 | [2] 0.091 | [3] -0.049 | quisinostat 0.17 | tipifarnib -0.203 | [4] 0.153 | [5] 0.247 | [6] -0.054 | [7] 0.192 | vorinostat 0.234 | silmitasertib -0.024 | [8] -0.03 | entospletinib 0.002

ALDH6A1 (UniProt Q02252)
inactive: nilotinib -0.053 | [1] 0.161 | dasatinib -0.144 | [2] -0.022 | [3] 0.06 | quisinostat -0.027 | tipifarnib -0.026 | [4] 0.018 | [5] -0.038 | [6] -0.013 | [7] -0.041 | vorinostat -0.046 | silmitasertib 0.042 | [8] 0.096 | entospletinib 0.035

ACACB (UniProt O00763)
Chain of UniProt O00763 (O00763 whole entry, looked up): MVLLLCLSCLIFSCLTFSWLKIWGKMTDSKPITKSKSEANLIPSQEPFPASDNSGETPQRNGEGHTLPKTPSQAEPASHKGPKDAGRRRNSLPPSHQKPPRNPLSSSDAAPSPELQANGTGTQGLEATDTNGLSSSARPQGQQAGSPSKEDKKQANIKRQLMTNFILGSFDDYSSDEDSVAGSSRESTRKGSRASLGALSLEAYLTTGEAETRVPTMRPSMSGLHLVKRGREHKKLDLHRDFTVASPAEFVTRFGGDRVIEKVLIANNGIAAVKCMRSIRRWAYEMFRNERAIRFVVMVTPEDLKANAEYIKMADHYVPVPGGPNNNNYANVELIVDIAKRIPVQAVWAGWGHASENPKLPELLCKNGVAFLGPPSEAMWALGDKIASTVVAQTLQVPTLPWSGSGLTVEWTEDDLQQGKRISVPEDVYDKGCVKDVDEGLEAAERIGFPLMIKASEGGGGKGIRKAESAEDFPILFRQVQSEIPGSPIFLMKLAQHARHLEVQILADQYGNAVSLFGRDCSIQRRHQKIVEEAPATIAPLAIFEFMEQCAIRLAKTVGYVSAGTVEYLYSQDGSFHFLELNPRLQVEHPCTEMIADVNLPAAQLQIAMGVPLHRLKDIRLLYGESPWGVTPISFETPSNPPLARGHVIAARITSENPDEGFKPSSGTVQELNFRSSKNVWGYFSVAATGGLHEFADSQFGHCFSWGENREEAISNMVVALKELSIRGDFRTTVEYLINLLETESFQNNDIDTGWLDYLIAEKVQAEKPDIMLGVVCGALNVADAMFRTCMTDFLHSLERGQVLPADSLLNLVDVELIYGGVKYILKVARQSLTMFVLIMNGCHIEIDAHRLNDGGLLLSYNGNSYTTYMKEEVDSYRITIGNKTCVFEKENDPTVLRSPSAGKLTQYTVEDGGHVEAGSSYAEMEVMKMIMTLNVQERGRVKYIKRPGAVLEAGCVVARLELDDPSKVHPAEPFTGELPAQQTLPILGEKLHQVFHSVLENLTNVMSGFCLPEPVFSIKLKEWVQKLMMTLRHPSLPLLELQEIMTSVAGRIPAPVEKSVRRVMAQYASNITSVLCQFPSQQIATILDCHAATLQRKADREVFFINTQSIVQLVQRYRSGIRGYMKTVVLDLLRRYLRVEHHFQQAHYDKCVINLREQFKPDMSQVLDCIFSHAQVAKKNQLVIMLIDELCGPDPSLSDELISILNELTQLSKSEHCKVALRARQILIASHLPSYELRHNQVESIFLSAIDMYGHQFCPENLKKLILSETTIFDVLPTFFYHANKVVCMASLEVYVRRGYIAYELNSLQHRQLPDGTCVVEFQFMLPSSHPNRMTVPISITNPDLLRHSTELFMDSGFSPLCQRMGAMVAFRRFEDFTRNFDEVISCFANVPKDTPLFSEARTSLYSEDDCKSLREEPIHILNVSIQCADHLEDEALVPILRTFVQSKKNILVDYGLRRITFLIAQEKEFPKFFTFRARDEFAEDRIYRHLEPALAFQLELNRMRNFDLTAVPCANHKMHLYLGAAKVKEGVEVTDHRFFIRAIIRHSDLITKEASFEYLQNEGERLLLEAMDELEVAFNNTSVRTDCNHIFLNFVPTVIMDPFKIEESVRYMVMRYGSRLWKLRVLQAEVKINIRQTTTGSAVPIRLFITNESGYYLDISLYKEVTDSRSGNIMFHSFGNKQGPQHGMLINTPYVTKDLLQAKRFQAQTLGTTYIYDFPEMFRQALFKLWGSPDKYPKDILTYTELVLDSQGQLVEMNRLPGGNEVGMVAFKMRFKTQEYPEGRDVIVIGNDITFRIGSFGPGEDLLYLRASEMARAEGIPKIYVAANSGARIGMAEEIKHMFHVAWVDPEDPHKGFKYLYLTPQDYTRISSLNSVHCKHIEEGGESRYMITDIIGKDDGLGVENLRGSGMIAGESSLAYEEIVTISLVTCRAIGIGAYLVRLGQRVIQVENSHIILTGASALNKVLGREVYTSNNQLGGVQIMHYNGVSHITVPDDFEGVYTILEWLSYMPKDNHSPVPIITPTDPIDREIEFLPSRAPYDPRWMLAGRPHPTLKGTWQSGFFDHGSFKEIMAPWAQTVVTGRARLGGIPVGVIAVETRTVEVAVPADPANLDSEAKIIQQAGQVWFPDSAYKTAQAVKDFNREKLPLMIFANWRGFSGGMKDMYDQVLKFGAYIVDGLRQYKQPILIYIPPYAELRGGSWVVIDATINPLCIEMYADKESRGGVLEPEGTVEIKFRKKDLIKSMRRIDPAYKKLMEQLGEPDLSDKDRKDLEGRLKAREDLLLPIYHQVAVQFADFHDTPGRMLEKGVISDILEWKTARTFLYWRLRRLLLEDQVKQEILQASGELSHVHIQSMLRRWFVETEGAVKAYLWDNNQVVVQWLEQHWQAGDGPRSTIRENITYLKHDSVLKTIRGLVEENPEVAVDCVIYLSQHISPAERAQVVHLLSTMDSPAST
inactive: nilotinib -0.001 | [1] -0.042 | dasatinib -0.021 | [2] -0.052 | [3] 0.05 | quisinostat -0.061 | tipifarnib 0.048 | [4] 0.062 | [5] -0.001 | [6] -0.018 | [7] -0.026 | silmitasertib 0.03 | [8] -0.009 | entospletinib 0.088
active: vorinostat -0.438

ANXA2 isoform 2 (UniProt P07355)
inactive: nilotinib 0.035 | [1] -0.016 | dasatinib 0.048 | [2] 0.003 | [3] -0.017 | quisinostat 0.064 | tipifarnib 0.016 | [4] -0.018 | [5] -0.015 | [6] 0.022 | [7] -0.015 | vorinostat 0.023 | silmitasertib -0.015 | [8] 0.003 | entospletinib 0.016

AGPS (UniProt O00116)
inactive: nilotinib -0.014 | [1] -0.021 | dasatinib -0.033 | [2] 0.05 | [3] 0.008 | quisinostat 0.064 | tipifarnib -0.015 | [4] 0.014 | [5] 0.004 | [6] 0.003 | [7] -0.015 | silmitasertib -0.007 | [8] -0.007 | entospletinib -0.005
active: vorinostat 0.365

ABL2 (UniProt P42684)
inactive: nilotinib -0.084 | [1] 0.157 | dasatinib 0.067 | [2] 0.091 | [3] 0.064 | quisinostat -0.16 | tipifarnib -0.116 | [4] 0.103 | [5] -0.028 | [6] -0.027 | [7] -0.093 | vorinostat -0.274 | silmitasertib 0.073 | [8] -0.055 | entospletinib -0.05

ALDH1L2 (UniProt Q3SY69)
Chain of UniProt Q3SY69 (Q3SY69 whole entry, looked up): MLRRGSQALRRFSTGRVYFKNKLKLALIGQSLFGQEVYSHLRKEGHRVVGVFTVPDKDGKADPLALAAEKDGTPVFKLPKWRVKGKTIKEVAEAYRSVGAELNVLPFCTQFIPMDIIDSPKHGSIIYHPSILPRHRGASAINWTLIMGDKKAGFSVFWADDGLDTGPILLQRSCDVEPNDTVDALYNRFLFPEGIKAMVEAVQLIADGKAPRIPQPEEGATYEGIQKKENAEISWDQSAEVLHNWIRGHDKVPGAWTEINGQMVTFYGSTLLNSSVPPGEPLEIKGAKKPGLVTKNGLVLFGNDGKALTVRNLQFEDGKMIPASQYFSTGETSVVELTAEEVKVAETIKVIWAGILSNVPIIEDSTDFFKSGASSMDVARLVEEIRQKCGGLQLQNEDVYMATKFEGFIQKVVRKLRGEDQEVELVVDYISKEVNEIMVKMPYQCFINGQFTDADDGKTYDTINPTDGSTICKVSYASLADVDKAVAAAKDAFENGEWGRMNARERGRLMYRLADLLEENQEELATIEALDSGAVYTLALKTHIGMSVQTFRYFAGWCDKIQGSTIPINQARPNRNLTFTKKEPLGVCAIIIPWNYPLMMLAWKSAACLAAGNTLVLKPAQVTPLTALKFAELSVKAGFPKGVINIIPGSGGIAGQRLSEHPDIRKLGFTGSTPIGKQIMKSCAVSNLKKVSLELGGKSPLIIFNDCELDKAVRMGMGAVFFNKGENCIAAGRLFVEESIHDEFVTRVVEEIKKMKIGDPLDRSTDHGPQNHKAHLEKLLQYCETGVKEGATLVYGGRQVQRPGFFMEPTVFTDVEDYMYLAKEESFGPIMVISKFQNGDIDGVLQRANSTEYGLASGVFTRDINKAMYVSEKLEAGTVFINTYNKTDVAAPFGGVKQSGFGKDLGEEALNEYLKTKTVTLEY
inactive: nilotinib -0.013 | [1] 0.01 | dasatinib -0.021 | [2] 0.012 | [3] 0.046 | quisinostat -0.027 | tipifarnib 0.012 | [4] 0.026 | [5] 0.05 | [6] -0.042 | [7] 0.017 | vorinostat 0.106 | silmitasertib 0.016 | [8] -0.027 | entospletinib 0.031

ANKRD27 (UniProt Q96NW4)
Chain of UniProt Q96NW4 (Q96NW4 whole entry, looked up): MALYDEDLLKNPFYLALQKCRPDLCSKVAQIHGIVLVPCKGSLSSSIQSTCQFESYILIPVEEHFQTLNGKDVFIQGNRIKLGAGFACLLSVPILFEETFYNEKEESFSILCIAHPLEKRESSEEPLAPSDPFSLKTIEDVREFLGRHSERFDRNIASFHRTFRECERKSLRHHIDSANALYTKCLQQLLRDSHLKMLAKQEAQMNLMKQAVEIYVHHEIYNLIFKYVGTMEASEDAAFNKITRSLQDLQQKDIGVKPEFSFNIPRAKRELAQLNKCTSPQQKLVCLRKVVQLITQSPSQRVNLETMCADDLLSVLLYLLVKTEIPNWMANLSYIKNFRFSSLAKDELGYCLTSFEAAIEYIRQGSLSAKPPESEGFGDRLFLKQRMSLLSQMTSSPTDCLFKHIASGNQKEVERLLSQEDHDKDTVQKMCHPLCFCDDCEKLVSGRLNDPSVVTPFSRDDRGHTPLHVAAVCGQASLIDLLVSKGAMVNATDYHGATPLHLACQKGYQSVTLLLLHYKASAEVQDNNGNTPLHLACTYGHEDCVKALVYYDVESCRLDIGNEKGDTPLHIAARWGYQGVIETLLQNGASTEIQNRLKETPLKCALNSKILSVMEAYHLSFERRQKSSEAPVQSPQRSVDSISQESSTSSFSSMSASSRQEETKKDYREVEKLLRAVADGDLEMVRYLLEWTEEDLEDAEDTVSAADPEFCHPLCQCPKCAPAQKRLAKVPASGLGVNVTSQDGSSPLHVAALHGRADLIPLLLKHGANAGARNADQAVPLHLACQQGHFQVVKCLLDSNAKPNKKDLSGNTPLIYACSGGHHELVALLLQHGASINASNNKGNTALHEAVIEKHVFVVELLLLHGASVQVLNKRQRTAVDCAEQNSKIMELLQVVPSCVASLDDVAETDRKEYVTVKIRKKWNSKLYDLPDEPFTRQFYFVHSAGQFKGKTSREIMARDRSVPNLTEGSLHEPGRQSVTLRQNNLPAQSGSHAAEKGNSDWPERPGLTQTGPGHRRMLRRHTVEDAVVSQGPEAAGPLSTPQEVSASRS
active: vorinostat -0.451
inactive: nilotinib 0.016 | [1] 0.049 | dasatinib -0.01 | [2] 0.061 | [3] -0.023 | quisinostat -0.177 | tipifarnib -0.067 | [4] 0.05 | [5] 0.025 | [6] -0.033 | [7] -0.066 | silmitasertib -0.025 | [8] 0.022 | entospletinib 0.01

ABI1 isoform 9 (UniProt Q8IZP0)
inactive: nilotinib -0.006 | [1] -0.004 | dasatinib -0.001 | [2] -0.02 | [3] -0.016 | quisinostat 0.003 | tipifarnib -0.01 | [4] -0.023 | [5] 0.003 | [6] 0.032 | [7] 0.046 | vorinostat 0.026 | silmitasertib -0.025 | [8] 0.03 | entospletinib 0.018

ANXA5 (UniProt P08758)
Chain of UniProt P08758 (P08758 whole entry, looked up): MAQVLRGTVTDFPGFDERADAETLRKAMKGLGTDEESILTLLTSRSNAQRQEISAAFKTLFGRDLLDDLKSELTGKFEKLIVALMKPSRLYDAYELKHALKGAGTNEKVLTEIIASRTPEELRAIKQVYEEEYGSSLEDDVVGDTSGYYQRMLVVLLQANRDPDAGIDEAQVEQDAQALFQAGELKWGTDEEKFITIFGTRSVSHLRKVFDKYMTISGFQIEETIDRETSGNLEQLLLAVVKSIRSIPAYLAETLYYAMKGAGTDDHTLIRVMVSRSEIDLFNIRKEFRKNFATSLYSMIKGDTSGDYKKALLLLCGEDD
inactive: nilotinib 0.031 | [1] -0.008 | dasatinib -0.009 | [2] -0.067 | [3] 0.022 | quisinostat 0.111 | tipifarnib 0.019 | [4] 0.018 | [5] 0.01 | [6] 0.012 | [7] -0.008 | vorinostat 0.056 | silmitasertib 0.021 | [8] -0.017 | entospletinib 0.006

ALKBH4 (UniProt Q9NXW9)
active: vorinostat 0.264
inactive: nilotinib -0.053 | [1] -0.05 | dasatinib -0.028 | [2] -0.008 | [3] 0.007 | quisinostat -0.01 | tipifarnib 0.023 | [4] 0.023 | [5] -0.013 | [6] 0.047 | [7] 0.061 | silmitasertib -0.032 | [8] -0.088 | entospletinib -0.012

ACBD6 (UniProt Q9BR61)
active: vorinostat -0.298
inactive: nilotinib -0.032 | [1] 0.007 | dasatinib 0.04 | [2] 0.012 | [3] 0.013 | quisinostat -0.017 | tipifarnib 0.013 | [4] -0.014 | [5] 0.06 | [6] -0.04 | [7] -0.009 | silmitasertib 0.003 | [8] 0.028 | entospletinib -0.028
